From PubChem BioAssay
Shown are actives, neighbours in structure and some others; about 6.1% of the full set was active somewhere.
DRD3 agonist = agonists of human D3 dopamine receptor | P35462 | max activation, % | D3R DiscoveRx beta-arrestin cells, luminescence, 90 min | AID 652048 | 410,000 compounds, 0.58% hits; in the data active = max activation above about 30%; also: 0% is about no effect
Target sequence (P35462 whole entry, looked up): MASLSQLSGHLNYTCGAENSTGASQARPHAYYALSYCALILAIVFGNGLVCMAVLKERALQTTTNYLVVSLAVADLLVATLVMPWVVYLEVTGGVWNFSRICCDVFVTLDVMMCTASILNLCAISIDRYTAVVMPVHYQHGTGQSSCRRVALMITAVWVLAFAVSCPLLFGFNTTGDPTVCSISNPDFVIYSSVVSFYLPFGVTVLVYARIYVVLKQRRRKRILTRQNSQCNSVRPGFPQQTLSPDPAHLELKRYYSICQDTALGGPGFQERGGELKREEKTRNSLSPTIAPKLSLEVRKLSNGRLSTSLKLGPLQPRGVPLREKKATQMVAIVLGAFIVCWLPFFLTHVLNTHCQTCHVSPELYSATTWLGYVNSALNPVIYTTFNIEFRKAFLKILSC
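Cells at 1500/well, incubated overnight, then treated with pinned compounds (dopamine as control) for 90 min at 37 degrees C. DiscoveRx reagent added for 30 - 60 minutes at room temperature; luminescence read.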
D1 antag = human D1 dopamine receptor antagonism; activity change, negative = inhibition, % at 10 µM; HEK293 TREx D1 cells, calcium flux, dopamine EC80; active compounds read low; P21728; 360,000 compounds, 3.2% hits; in the data active = activity change below about -30%; also: % is scaled to controls: 0 for no effect and ±100 for the full control effect
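Compound effects on dopamine-evoked calcium signalling were measured in tetracycline-induced HEK293 Trex D1 cells. Dopamine at EC80 followed a 180 s compound pre-read, and fluorescence was tracked kinetically for 180 s more.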
DRD3 antagonist = D3 dopamine receptor (human) antagonism. P35462. D3R cells, DiscoveRx beta-arrestin luminescence, antagonist mode; active compounds read low. max response, negative = inhibition, %. 360,000 compounds, 2.5% hits. AID 652054; in the data active = max response below about -50%; inconclusive = no clear call, values can overlap the other calls; also: % is scaled to controls: 0 for no effect and ±100 for the full control effect
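Cells plated overnight at 1500 cells/well, then exposed to library compounds with dopamine controls for 90 minutes at 37 degrees C. DiscoveRx reagent added for 30–60 minutes at room temperature; luminescence read, quantitative HTS format.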
D1 PAM = enhances dopamine response at the human D1 receptor. potentiation, % at 10 µM. P21728. HEK293 TREx D1 cells, calcium flux, dopamine EC20 potentiation. 360,000 compounds, 0.036% hits; in the data active = potentiation above about 30%; also: 0% is about no effect
D1 ag = activates the human D1 dopamine receptor. activation, % at 2 µM. HEK293 T-REx D1 cells, calcium flux, agonist mode. P21728. 360,000 compounds, 1% hits; in the data active = activation above about 30%; also: 0% is about no effect
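Agonism was scored from calcium flux recorded over 180 s (1 read/s) after pintool compound addition, following a 10-cycle baseline. Cells were inducible force-coupled HEK293 TREx D1, plated overnight at 30 C and loaded with no-wash calcium dye.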
Starred values were filed as active, the others as inactive; ? = inconclusive; . = no result shown.

SMILES	DRD3 agonist	D1 antag	DRD3 antagonist	D1 PAM	D1 ag
COC(=O)CCC(=O)NNC(=O)c1cccc(Br)c1	1.2	-37.5*	-6.0	-4.0	2.1
CCCC(=O)Nc1ccc(Sc2ccc([N+](=O)[O-])cc2)cc1	-2.3	-27.6	-15.2	-8.1	6.7
Cc1nnc(NC(=O)c2ccc(S(=O)(=O)N3CCCCCC3)cc2)o1	-3.1	9.0	-71.9*	-3.5	1.4
Cc1cc(C)c(C(=O)Nc2ccc(S(=O)(=O)Nc3onc(C)c3C)cc2)c(C)c1	-1.4	-82.3*	21.7	-4.8	-1.8
Cc1ccc(C(=O)N2CCc3cc(CNC(=O)c4ccnn4C)ccc32)cc1	-5.2	-26.3	.	-4.2	8.8
CCOc1ccccc1NC(=O)CN(C)S(=O)(=O)c1ccc2nc(C)sc2c1	2.9	-10.6	.	-1.6	-3.2
CCCN1CCN(c2ncnc3sc(C(=O)Nc4c(C)cc(C)cc4C)c(C)c23)CC1	-10.1	-0.7	.	0.7	0.4
CN1C(=O)Cc2cc(S(=O)(=O)NCc3ccc(Cl)cc3)ccc21	3.7	-28.1	.	-0.6	2.3
Cc1ccc(S(=O)(=O)Nc2cccc3ncccc23)s1	-24.9	2.9	-77.4*	2.7	11.3
O=C(NCCc1ccccn1)c1ccc(OC2CCN(CCc3ccccc3)CC2)cc1	-27.6	-25.0	-61.6*	-7.2	6.6
COc1cccc(NC(=S)N2CCc3cc(OC)c(OC)cc3C2)c1	1.8	-9.2	-23.0	-1.5	2.5
Cc1cc2c(c(=O)n1Cc1ccc3c(c1)OCO3)C(c1cccnc1)C(C#N)=C(N)O2 (stereo unspecified)	8.5	-90.2*	16.0	-6.2	1.8
COc1cccc(CNC(=O)Nc2cc(C(=O)NCc3cccc(F)c3)ccc2N2CCCC2)c1	-4.6	2.9	.	1.6	1.4
CC(CNC(=O)c1ccc2c(c1)nc1n2CCCCC1)c1ccccc1 (stereo unspecified)	0.3	-7.8	.	4.0	-0.6
C/C(=N/NC(=O)c1ccc(C(C)(C)C)cc1)c1ccccn1	-51.0	.	-114.5*	.	.
Cc1ccc(N2CC(NC(=O)Cc3cccs3)CC2=O)cc1C (stereo unspecified)	9.3	.	.	-1.9	-4.1
Cc1nc2c(-c3ccccc3)c(C)nn2c(C)c1CCC(=O)N1CCN(c2ccc(F)cc2)CC1	9.4	-4.8	.	2.4	0.0
COc1ccccc1N1CCN(C(CNS(=O)(=O)c2cccs2)c2cccnc2)CC1 (stereo unspecified)	-6.8	-2.2	-50.1*	-5.8	1.7
CO[C@H](C(=O)[C@@H](O)[C@@H](C)O)C1Cc2cc3cc(O[C@H]4C[C@@H](O[C@H]5C[C@@H](O)[C@H](O)[C@@H](C)O5)[C@@H](O)[C@@H](C)O4)c(C)c(O)c3c(O)c2C(=O)[C@H]1O[C@H]1C[C@@H](O[C@H]2C[C@@H](O[C@H]3C[C@](C)(O)[C@H](O)[C@@H](C)O3)[C@H](O)[C@@H](C)O2)[C@H](O)[C@@H](C)O1 (stereo partly specified)	2.1	.	.	.	.
CC(C)CCNCC(O)CON=C1c2ccccc2-c2ccccc21 (stereo unspecified)	-0.5	8.1	7.8	3.9	49.6*
Cc1c(C(=O)N2CCC(C)CC2)c(S(=O)(=O)Nc2cccc(C(F)(F)F)c2)c(C)n1C	-5.6	-1.0	.	2.0	1.6
O=C(c1cnn2c(C(F)F)cc(-c3ccccc3)nc12)N1CCN(Cc2ccc3c(c2)OCO3)CC1	-12.5	-1.1	-74.5*	2.6	0.9
COc1ccccc1NC(=S)NC(=O)C1CC1	4.2	-42.3*	9.7	-6.9	1.8
CCCCN(C)CC(O)Cn1cc(/C=C/C(=O)c2ccc(OC)c(OC)c2)c2ccccc21 (stereo unspecified)	-17.2	-7.5	.	-3.0	63.1*
CCOC(=O)CC(=O)CSc1nc2c(sc(=S)n2-c2ccc(OCC)cc2)c(=O)[nH]1	1.7	14.0	4.5	-4.6	1.5
SMILES	DRD3 agonist	D1 antag	DRD3 antagonist	D1 PAM	D1 ag
C/C=C(/CC[C@@H](C)[C@H]1CC[C@H]2C3=CC[C@H]4[C@H](C)[C@@H](O)CC[C@]4(C)[C@H]3CC[C@]12C)C(C)C	9.0	.	.	.	.
Cc1ccc(N(C)C(=O)c2sc3nc4n(c(=O)c3c2C)CCCC4)cc1C	2.9	9.9	.	1.0	1.4
CCCn1c(COc2cccc(C)c2)nc2ccccc21	40.6*	-0.9	.	-1.7	-1.6
Fc1ccc(NC(=S)N2CCCN(c3ccc(C(F)(F)F)cn3)CC2)c(F)c1	0.7	-53.7*	22.6	-6.8	17.5
CN(CC1CCN(CCc2cccc(C(F)(F)F)c2)CC1)C(=O)c1ccc(F)cc1	-23.8	3.2	-86.6*	0.3	0.8
Cc1ccc2nc(NC(=O)c3ccccn3)sc2c1	-6.5	-14.9	?	-2.6	2.5
CCOC(=O)c1ccc(NC(=O)CSc2ncc(S(=O)(=O)c3ccc(C)c(Cl)c3)c(=O)[nH]2)cc1	0.0	2.6	.	-0.2	-0.3
O=c1c2ccccc2nc(CSc2nnnn2-c2ccccc2)n1-c1ccccc1Cl	3.5	-35.3*	3.5	-1.1	2.9
COC(=O)c1cc2c(cc1NC(=O)c1cnn(-c3ccccc3)c1-n1cccc1)OCO2	-11.9	10.0	.	-0.2	-1.3
CCOc1ccc(NC(=O)c2ccc3c(c2)CCN3S(=O)(=O)c2ccc(Cl)cc2)cc1	7.0	-0.2	.	6.8	-1.1
O=C(NCCc1ccccc1)/C(=C\c1cccc([N+](=O)[O-])c1)NC(=O)c1ccco1	9.6	-34.1*	3.8	-3.9	3.5
CC(=O)c1cc(C#N)c(SCC(=O)O)nc1C	2.3	2.1	7.1	-3.2	0.1
CCOC(=O)CCCCC(=O)c1[nH]c(=O)[nH]c1CSc1nc(C)cc(C)n1	-4.5	15.0	1.3	-7.3	1.6
CC(C)(C)CNC(=O)c1ccc2c(c1)S(=O)(=O)c1cc(Cl)ccc1C2=O	20.8	-32.5*	14.7	4.7	3.5
C=CCN1C(=O)/C(=C/C=C2/N(CC)c3ccc(S(=O)(=O)N(C)C)cc3N2CC)SC1=S	1.4	7.8	-21.6	-3.2	117.8*
COC(=O)c1ccccc1NC(=O)C1CCCC1	3.9	-22.4	1.0	-2.5	3.4
COc1ccc(-c2csc3ncnc(Nc4ccccc4)c23)cc1	0.1	-12.1	.	0.4	5.3
O=C(N/N=C/C1CCCCC1)c1ccccc1-n1cccc1	36.0*	42.1	1.5	4.0	2.5
Cc1ccc(S(=O)(=O)c2nc(S(=O)(=O)c3ccc(C)cc3)c(NCCCOC(C)C)s2)cc1	-4.7	-3.4	.	4.7	3.3
COc1ccc(C(CC(=O)Nc2ccc(OC)c(OC)c2)N2Cc3ccccc3C2=O)cc1 (stereo unspecified)	-14.9	-3.9	.	-5.8	0.3
CCCOC(=O)c1c(-c2ccccc2)nc(CC)c(C(=O)SCC)c1CCC	-69.7	-48.0*	53.4	-1.4	-1.5
COc1ccc(OC)c(/C=C2\SC(=S)N(C(C(=O)O)c3ccccc3)C2=O)c1 (stereo unspecified)	1.5	-2.4	22.8	-2.3	35.1*
Cc1nn(Cc2ccccc2Cl)c2sc(C(=O)Nc3ccccc3N3CCOCC3)cc12	-17.6	-37.9*	45.5	-4.0	3.1
CCCC(=O)O[C@]1(C(=O)COC(=O)CC)CC[C@H]2[C@@H]3CCC4=CC(=O)CC[C@]4(C)[C@H]3[C@@H](O)C[C@@]21C	0.7	.	.	.	.
COCCn1c(C)cc(C(=O)CSc2cc(C)c3ccccc3n2)c1C	5.2	-38.1*	7.1	-8.0	2.1
COc1cc(NC(=O)CSc2ccc(-c3sc(C)nc3C)nn2)cc(OC)c1	3.5	1.6	.	-5.1	3.3
COc1ccc(NC(=S)N/N=C2/CCCc3c(C)cc(C)cc32)cc1	3.5	-39.5*	-10.2	4.0	1.3
COc1ccc2[nH]c(C)c(C(=O)CN3CCN(C/C=C/c4ccccc4)CC3)c2c1	1.9	-7.9	-57.4*	0.1	-0.6
CN1CCN(c2ccc(S(=O)(=O)N3CCCCC3)cc2NC(=O)c2ccc3ccccc3c2)CC1	-6.6	-49.6*	-1.6	-12.6	11.6
